Measured values reported in PubChem BioAssay.
The source made the active and inactive calls.

Experiments:
[1] = test system: Wnt5a (protein binding on small-molecule microarray); experiment: Wnt5a binders on small-molecule microarray, primary screen, biophysical, 635/667 nm fluorescence (AID 1142); settings: 635 nm fluorescence, higher = more signal;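 further: fluorescence read at 667 nm with signal to noise per printed feature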
[2] = cell viability in Huh7 cells, primary screen, cytotoxicity control for HCV replication inhibitor project, CellTiter-Glo luminescence, basal, 48 h (AID 1143); settings: Huh7 HCV replicon, higher = more signal, called active from +8 up or from −8 down;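 further: Huh7 hepatoma cells carrying a hepatitis C replication reporter with no stimulus; test concentration not given here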
[3] = CREB reporter modulators without forskolin, primary screen, cell-based, PC12, CRE-LacZ reporter, unstimulated (AID 1145); settings: no forskolin, luminescence, 4.5 h, higher = more signal, called active from +8 up or from −8 down
[4] = CREB reporter modulators under forskolin, primary screen, cell-based, PC12, CRE-LacZ reporter, forskolin-stimulated (AID 1146); settings: luminescence, 4.5 h, higher = more signal, called active from +8 up or from −8 down;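 further: PC12 cells with 6xCRE LacZ reporter stimulated by forskolin 10 µM; beta-galactosidase reporter signal reflecting CREB driven transcription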
[5] = target: Streptavidin (Streptomyces avidinii) (UniProt P22629); experiment: streptavidin binders on small-molecule microarray, primary screen, artefact control for SMM compound annotation, biophysical, 635/667 nm fluorescence (AID 1147); settings: streptavidin binding, higher = more signal;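 further: signal reflects streptavidin binding to arrayed compounds as a control protein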
[6] = small-molecule binders of probe aInhba, primary screen, biochemical, small-molecule microarray, 635/667 nm fluorescence (AID 1148); settings: higher = more signal;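 further: score merges 667nm spot fluorescence with signal-to-noise for antibody binding to printed compounds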
Torsin-1A (Homo sapiens) [7] = target: Torsin-1A (Homo sapiens) (UniProt O14656); experiment: torsin A binders from cell lysate, primary screen, small-molecule microarray, wild-type, 635/667 nm (AID 1149); settings: COS7 hTOR1A-WT lysate, 635 nm fluorescence, higher = more signal
Torsin-1A (Homo sapiens) [8] = target: Torsin-1A (Homo sapiens) (UniProt O14656); experiment: small-molecule binders of mutant TOR1A in lysate, primary screen, cell lysate, small-molecule microarray, COS7 lysate, 635/667 nm fluorescence (AID 1150); settings: COS7 hTOR1A mutant lysate, 635 nm fluorescence, higher = more signal;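 further: score pools 667 nm emission and signal to noise measuring lysate protein binding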
[9] = test system: Sonic hedgehog protein (Shh); experiment: small-molecule binders of Shh protein, primary screen, biochemical, small-molecule microarray, 635/667 nm fluorescence (AID 1151); settings: small-molecule microarray binding, 635 nm fluorescence; higher = more signal;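 further: Shh protein binding to compounds spotted on small-molecule microarray slides; score combines spot fluorescence intensity with signal-to-noise across triplicate slides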
[10] = E. coli DRC41 culture turbidity changes, primary screen, E. coli filamentation inducer project, strain DRC41, OD650, 48 h (AID 1152);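 further: E. coli MC1000 strain DRC41 lacking acrAB efflux pump and sulA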; settings: E. coli DRC41 (acrAB sulA), higher = more signal, called active from +8 up or from −8 down
[11] = small-molecule binders of probe aLefty1, primary screen, biochemical, small-molecule microarray, 635/667 nm fluorescence (AID 1153); settings: higher = more signal;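 further: score merges spot fluorescence with signal-to-noise ratio from the scanned slide images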
[12] = PSAC antagonists in infected red cells, primary screen, cell-based, P. falciparum Indochina, OD700, 1 h (AID 1154); settings: P. falciparum Indochina infected RBC osmotic lysis, higher = more signal, called active from +8 up or from −8 down
[13] = PSAC antagonists in infected red cells, primary screen, cell-based, P. falciparum Indochina, OD700, 2 h (AID 1155);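 further: lysis reports solute entry through the parasite surface anion channel PSAC; channel blockers reduce lysis of infected cells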; settings: P. falciparum Indochina infected erythrocytes, osmotic lysis OD700; higher = more signal, called active from +8 up or from −8 down
[14] = osmotic lysis modulators in infected erythrocytes, primary screen, PSAC antagonist project, cell-based, P. falciparum Indochina, OD700, 3 h (AID 1156); settings: higher = more signal, called active from +8 up or from −8 down
[15] = PSAC antagonists in infected red cells, primary screen, cell-based, P. falciparum Indochina, OD700, 18 h (AID 1157); settings: P. falciparum Indochina infected erythrocytes, osmotic lysis OD700, 18 h; higher = more signal, called active from +8 up or from −8 down
[16] = modulators of S6 phosphorylation in cells, primary screen, cell-based, A549, cytoblot, luminescence, serum-stimulated (AID 1158); settings: A549 phospho-S6 cytoblot, 5 h, higher = more signal;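 further: serum-stimulated A549 lung adenocarcinoma cells; signal is phosphorylated S6 detected by cytoblot immunostaining with HRP secondary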
[17] = target: NADPH oxidase 2 (Homo sapiens) (UniProt P04839); experiment: NOX2-dependent H2O2 signal modulators, primary screen, NOX inhibitor project, cell-based, HEK293-NOX2, PMA-stimulated, Amplex Red fluorescence (AID 1159); settings: 45 min, higher = more signal, called active from +8 up or from −8 down; further: test concentration not given here
[18] = target: NADPH oxidase 4 (Homo sapiens) (UniProt Q9NPH5); experiment: NOX4-dependent H2O2 signal modulators, primary screen, NOX inhibitor project, cell-based, HEK293-NOX4, tetracycline-induced, Amplex Red fluorescence (AID 1160); settings: 45 min, higher = more signal, called active from +8 up or from −8 down
[19] = target: NADPH oxidase 5 (Homo sapiens) (UniProt Q96PH1); experiment: NOX5-dependent H2O2 signal modulators, primary screen, NOX inhibitor project, cell-based, HEK293-NOX5, Amplex Red fluorescence (AID 1161); settings: HEK293-NOX5, ionomycin, 45 min, higher = more signal
[20] = A549 cell viability effects, profiling panel, calcein-AM fluorescence, 48 h, basal (AID 1162); settings: higher = more signal; further: test concentration not given here

Sequence of Torsin-1A (Homo sapiens) (O14656 whole entry, looked up): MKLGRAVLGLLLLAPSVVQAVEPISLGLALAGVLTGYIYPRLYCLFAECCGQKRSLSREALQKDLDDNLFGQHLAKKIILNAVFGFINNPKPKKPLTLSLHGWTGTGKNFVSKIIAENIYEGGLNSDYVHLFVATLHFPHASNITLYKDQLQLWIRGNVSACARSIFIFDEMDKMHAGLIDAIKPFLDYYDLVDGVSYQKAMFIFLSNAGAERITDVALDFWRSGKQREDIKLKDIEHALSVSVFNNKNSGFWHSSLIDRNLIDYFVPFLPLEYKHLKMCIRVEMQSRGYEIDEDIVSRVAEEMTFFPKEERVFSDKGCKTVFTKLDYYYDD
Sequence of NADPH oxidase 2 (Homo sapiens) (P04839 whole entry, looked up): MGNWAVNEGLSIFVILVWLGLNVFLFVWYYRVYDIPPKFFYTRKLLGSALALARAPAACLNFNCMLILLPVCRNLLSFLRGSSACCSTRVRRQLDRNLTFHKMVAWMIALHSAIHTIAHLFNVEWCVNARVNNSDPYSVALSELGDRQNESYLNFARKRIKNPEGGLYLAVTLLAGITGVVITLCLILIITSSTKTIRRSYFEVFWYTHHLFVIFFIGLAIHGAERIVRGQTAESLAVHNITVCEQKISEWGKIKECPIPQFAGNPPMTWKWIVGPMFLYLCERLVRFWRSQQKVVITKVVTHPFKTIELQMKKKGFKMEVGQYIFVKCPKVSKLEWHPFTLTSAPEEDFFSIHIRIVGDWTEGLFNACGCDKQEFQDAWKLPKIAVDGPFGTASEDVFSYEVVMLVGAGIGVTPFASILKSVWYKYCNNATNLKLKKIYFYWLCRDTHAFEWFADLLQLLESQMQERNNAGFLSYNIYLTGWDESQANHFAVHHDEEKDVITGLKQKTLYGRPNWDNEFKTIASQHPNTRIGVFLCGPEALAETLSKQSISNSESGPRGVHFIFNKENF
Sequence of NADPH oxidase 5 (Homo sapiens) (Q96PH1 whole entry, looked up): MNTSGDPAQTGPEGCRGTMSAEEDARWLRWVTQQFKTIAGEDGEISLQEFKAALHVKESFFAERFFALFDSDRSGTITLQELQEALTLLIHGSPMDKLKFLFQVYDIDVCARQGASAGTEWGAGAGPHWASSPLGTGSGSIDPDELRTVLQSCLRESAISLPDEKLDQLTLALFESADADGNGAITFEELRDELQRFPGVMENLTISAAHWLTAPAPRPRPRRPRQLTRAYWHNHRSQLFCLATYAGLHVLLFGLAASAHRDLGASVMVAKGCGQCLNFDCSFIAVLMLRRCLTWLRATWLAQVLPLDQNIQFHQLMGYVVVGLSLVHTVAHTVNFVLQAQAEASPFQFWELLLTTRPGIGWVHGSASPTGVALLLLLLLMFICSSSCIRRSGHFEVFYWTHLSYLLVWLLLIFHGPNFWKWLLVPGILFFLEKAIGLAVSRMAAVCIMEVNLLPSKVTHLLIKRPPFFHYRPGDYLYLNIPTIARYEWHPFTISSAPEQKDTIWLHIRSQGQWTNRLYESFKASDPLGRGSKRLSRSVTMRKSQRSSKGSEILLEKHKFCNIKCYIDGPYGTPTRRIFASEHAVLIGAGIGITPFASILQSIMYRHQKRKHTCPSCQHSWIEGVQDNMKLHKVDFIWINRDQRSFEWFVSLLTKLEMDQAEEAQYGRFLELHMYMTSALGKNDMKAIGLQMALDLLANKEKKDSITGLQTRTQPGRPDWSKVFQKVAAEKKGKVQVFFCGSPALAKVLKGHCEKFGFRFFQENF
Sequence of NADPH oxidase 4 (Homo sapiens) (Q9NPH5 whole entry, looked up): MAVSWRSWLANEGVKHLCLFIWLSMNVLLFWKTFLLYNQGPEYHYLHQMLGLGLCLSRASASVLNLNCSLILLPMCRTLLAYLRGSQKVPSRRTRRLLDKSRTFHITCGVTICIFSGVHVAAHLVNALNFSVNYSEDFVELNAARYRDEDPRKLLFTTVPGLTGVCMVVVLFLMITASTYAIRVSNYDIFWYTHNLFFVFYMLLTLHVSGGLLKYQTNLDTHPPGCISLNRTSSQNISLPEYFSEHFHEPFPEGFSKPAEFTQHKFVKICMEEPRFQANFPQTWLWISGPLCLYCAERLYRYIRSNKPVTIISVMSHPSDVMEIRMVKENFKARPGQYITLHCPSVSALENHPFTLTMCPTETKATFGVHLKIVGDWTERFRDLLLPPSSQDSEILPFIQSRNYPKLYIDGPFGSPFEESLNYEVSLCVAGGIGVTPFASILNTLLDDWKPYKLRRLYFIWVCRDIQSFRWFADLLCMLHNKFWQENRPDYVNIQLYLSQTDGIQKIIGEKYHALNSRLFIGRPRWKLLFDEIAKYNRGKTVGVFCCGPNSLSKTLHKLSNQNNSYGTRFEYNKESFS
Sequence of Streptavidin (Streptomyces avidinii) (P22629 whole entry, looked up): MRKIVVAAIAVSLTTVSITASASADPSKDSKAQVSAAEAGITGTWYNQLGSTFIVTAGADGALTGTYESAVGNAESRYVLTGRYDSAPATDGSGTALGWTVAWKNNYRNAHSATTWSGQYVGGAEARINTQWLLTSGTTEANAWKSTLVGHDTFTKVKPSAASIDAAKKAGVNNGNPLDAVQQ

SMILES	composite z-score [1]	z-score [2]	z-score [3]	z-score [4]	composite z-score [5]	composite z-score [6]	composite z-score (Torsin-1A (Homo sapiens) [7])	composite z-score (Torsin-1A (Homo sapiens) [8])	composite z-score [9]	z-score [10]	composite z-score [11]	z-score [12]	z-score [13]	z-score [14]	z-score [15]	z-score [16]	z-score [17]	z-score [18]	z-score [19]	z-score [20]
Cc1ccc(S[C@]2(C(=O)NCCN3CCOCC3)CC(=O)N(Cc3cc(C(F)(F)F)cc(C(F)(F)F)c3)[C@@H]2c2ccc(CO)cc2)cc1	0.322	-2.39 (inactive)	-0.464 (inactive)	-1.7 (inactive)	-0.721	-0.0371	-0.847	-0.521	-0.105	2.85 (inactive)	-0.0576	1.69 (inactive)	-0.152 (inactive)	-0.468 (inactive)	-1.39 (inactive)	2.65	0.538 (inactive)	0.706 (inactive)	0.754	0.422
CC(C)C[C@@H]1NC(=O)[C@H]2C[C@@H](C(=O)NCCCC[N+](C)(C)C)[C@@H](c3cccc(OCCO)c3)N2C1=O	0.223	-1.01 (inactive)	-0.26 (inactive)	-1.21 (inactive)	-0.429	-0.1	2.05	0.629	2.03	0.512 (inactive)	-0.243	2.25 (inactive)	-1.73 (inactive)	-2.51 (inactive)	-2.05 (inactive)	0.251	-1.8 (inactive)	-0.815 (inactive)	-1.49	1.01
COc1ccc(C#Cc2ccc3c(c2)[C@]2(C(=O)N3)[C@H](c3ccc(O)cc3)N3[C@H](c4ccccc4)[C@H](c4ccccc4)OC(=O)[C@H]3[C@@H]2C(=O)N2CCN(c3ncccn3)CC2)cc1	0.167	-1.76 (inactive)	0.478 (inactive)	0.708 (inactive)	1.13	0.18	0.246	0.923	0.262	1.77 (inactive)	0.312	1.28 (inactive)	0.22 (inactive)	1.19 (inactive)	0.564 (inactive)	0.26	0.393 (inactive)	0.0458 (inactive)	1.21	0.214
COc1ccc(C(=O)Nc2cccc(CN3C(=O)[C@@]4(O[C@@H](CCO)[C@H]([Si](C)(C)c5ccc(OC)cc5)[C@H]4C)c4ccccc43)c2)cc1	0.143	-8.03 (active)	4.03 (inactive)	-2.29 (inactive)	0.182	-0.0523	0.317	0.478	0.626	0.677 (inactive)	-0.0082	9.1 (active)	1.27 (inactive)	-0.984 (inactive)	-0.11 (inactive)	0.487	-6.67 (inactive)	-2.83 (inactive)	-2.96	-3.95
